Where a name gives a salt, the structure may show the parent alone.
What follows are compounds tested on SARS-CoV-2 low-rank motif (SARS-low) (assay: normalised indicator fluorescence (fraction of RNA + indicator signal without compound); higher = less displacement of indicator (weaker competition)). Conditions: compound concentration: 5 uM; 30 min; indicator: TO-PRO-3 0.5 uM; RNA concentration: 0.5 uM.
Procedure, shortened: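 Indicator fluorescence, corrected by subtracting the buffer-plus-indicator blank and normalized to the RNA-plus-indicator signal without compound, is given as the mean of two independent experiments. The buffer was 20 mM phosphate pH 7.0, 20 mM NaCl and 80 mM KCl, with TO-PRO-1 or TO-PRO-3 and RNA in 96-well plates. Plates were read 30 min after compound addition (about 5 uM final) on an Infinite 200 PRO, exciting at 485 or 620 nm.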
`NC(=O)c1ccccc1Nc1ccnc(Nc2cccc(O)c2)n1` was tested, and the normalised indicator fluorescence was 1.06. With `COC(=O)C1=CC[C@@]23CC[C@@H]([C@@](C)(/C=C/C=C(\C)C(=O)O)OC2=O)[C@@]3(OC(C)=O)CC1` [Pseudolaric Acid B] the normalised indicator fluorescence was 1.27. For `O=[N+]([O-])c1ccc(-c2nc(-c3ccc(F)cc3)c(-c3ccncc3)[nH]2)cc1`, the normalised indicator fluorescence was 0.939. `COC1=C2C[C@@H](C)C[C@H](OC)[C@H](O)[C@@H](C)/C=C(\C)[C@H](OC(N)=O)[C@@H](OC)/C=C\C=C(/C)C(=O)NC(=CC1=O)C2=O` [Geldanamycin] showed a normalised indicator fluorescence of 1.36. `O=C(O)CCc1ccc(O)cc1O` [Hydroumbellic acid] gave a normalised indicator fluorescence of 1.15. `CCNC(=O)c1noc(-c2cc(C(C)C)c(O)cc2O)c1-c1ccc(CN2CCOCC2)cc1` [Luminespib] showed a normalised indicator fluorescence of 1.09. For `CO[C@@H]1[C@H](N(C)C(=O)c2ccccc2)C[C@H]2O[C@]1(C)n1c3ccccc3c3c4c(c5c6ccccc6n2c5c31)C(=O)NC4` [Midostaurin], the normalised indicator fluorescence was 1.35. Work on `CCNC(=O)c1[nH]nc(-c2cc(Cl)c(O)cc2O)c1-c1ccc(OC)cc1` yielded a normalised indicator fluorescence of 1.22. For `Cc1c(F)cc(C(=O)NC2CC2)cc1-c1ccc(C(=O)NCC(C)(C)C)cn1` [Losmapimod], the normalised indicator fluorescence was 1.04. Work on `O=C(Nc1nc2ccc(NC(=O)C34CC5CC(CC(C5)C3)C4)cc2s1)c1ccccc1` yielded a normalised indicator fluorescence of 1.12. With `N#CC(c1ccnc(OCc2ccc(CN3CCOCC3)cc2)n1)c1nc2ccccc2s1` (centres undefined) the normalised indicator fluorescence was 0.556. `COc1ccc(-c2coc3cc(O)ccc3c2=O)cc1O` [Calycosin] showed a normalised indicator fluorescence of 1.09. Work on `O=c1c(O)c(-c2ccccc2)oc2cc(O)cc(O)c12` [Galangin] yielded a normalised indicator fluorescence of 1.28. In the case of `O=C1O[C@H]([C@@H](O)CO)C(O)=C1O` [L(+)-Ascorbic acid], the normalised indicator fluorescence is reported as 1.24. `CC(C)c1cc(-c2n[nH]c(=O)n2-c2ccc3c(ccn3C)c2)c(O)cc1O` [Ganetespib] was tested, and the normalised indicator fluorescence was 1.28. With `Oc1ccc(-c2nc(-c3ccc(F)cc3)c(-c3ccncc3)[nH]2)cc1` the normalised indicator fluorescence was 1.23. Work on `C[C@H]1Oc2cc(cnc2N)-c2c(nn(C)c2C#N)CN(C)C(=O)c2ccc(F)cc21` [Lorlatinib] yielded a normalised indicator fluorescence of 1.23. `O=C1c2c(O)cc(O)cc2OC(c2ccc(O)c(O)c2)C1O` (centres undefined) [Taxifolin] showed a normalised indicator fluorescence of 1.31. `Cc1cc(NC(=O)c2cccc(NC(=O)/C=C/CN(C)C)c2)ccc1Nc1nccc(-c2cccnc2)n1` gave a normalised indicator fluorescence of 1.14. Compound `O=c1cc(-c2ccc(O)cc2)oc2cc(O)cc(O)c12` [Apigenin] has a normalised indicator fluorescence of 1.27. For `O=c1ccc2ccc(O)c(O)c2o1` [Daphnetin], the normalised indicator fluorescence was 0.935. In the case of `O=C(NC(Cc1cc(=O)[nH]c2ccccc12)C(=O)O)c1ccc(Cl)cc1` (centres undefined) [Rebamipide], the normalised indicator fluorescence is reported as 1.07. In the case of `CN(NC(=O)CC(=O)NN(C)C(=S)c1ccccc1)C(=S)c1ccccc1` [Elesclomol], the normalised indicator fluorescence is reported as 1.25. For `NNC(=O)c1ccncc1` [Isoniazid], the normalised indicator fluorescence was 1.13. `CC(=O)O[C@H]1C[C@@]2(C)[C@@H](C[C@@H](O)[C@H]3[C@@]4(C)CC[C@@H](O)[C@@H](C)[C@@H]4CC[C@@]32C)/C1=C(\CCC=C(C)C)C(=O)O` [Fusidine] showed a normalised indicator fluorescence of 1.12. `CC1(C)C=Cc2c(ccc3c2OC[C@@H](c2ccc(O)cc2O)C3)O1` [Glabridin] showed a normalised indicator fluorescence of 1.2. `O=c1cc(-c2ccccc2)oc2cc(O)c(O)c(O)c12` [Baicalein] showed a normalised indicator fluorescence of 0.739. With `Cn1cc(C2=C(c3cn(CCCSC(=N)N)c4ccccc34)C(=O)NC2=O)c2ccccc21` [Ro 31-8220 Mesylate] the normalised indicator fluorescence was 1.01. For `CCc1oc2ccccc2c1C(=O)c1cc(Br)c(O)c(Br)c1` [Benzbromarone], the normalised indicator fluorescence was 1.4. Compound `COc1ccc([C@@H]2OC[C@H]3[C@@H]2CO[C@@H]3c2ccc(O[C@@H]3O[C@H](CO)[C@@H](O)[C@H](O)[C@H]3O)c(OC)c2)cc1OC` [Forsythin] has a normalised indicator fluorescence of 1.16. Work on `COC(=O)c1ccc([C@H]2c3[nH]c4ccccc4c3C[C@H](C(=O)OC)N2C(=O)CCl)cc1` yielded a normalised indicator fluorescence of 1.16. In the case of `COc1ccc(C2CC(=O)c3c(O)cc(OC4OC(COC5OC(C)C(O)C(O)C5O)C(O)C(O)C4O)cc3O2)cc1OC` (centres undefined) [Methyl hesperidin], the normalised indicator fluorescence is reported as 1.37. In the case of `CC1(C)OC(=O)C=C[C@]2(C)[C@H]3CC[C@@]4(C)[C@H](c5ccoc5)OC(=O)[C@H]5O[C@]54[C@]3(C)C(=O)C[C@@H]12` [Obacunone], the normalised indicator fluorescence is reported as 0.991. Work on `C[C@@H]1O[C@@H](O[C@@H]2[C@@H](O)[C@H](OCCc3ccc(O)c(O)c3)O[C@H](CO)[C@H]2OC(=O)/C=C/c2ccc(O)c(O)c2)[C@H](O)[C@H](O)[C@H]1O` [Verbascoside] yielded a normalised indicator fluorescence of 1.16.
